# Screens from PubChem BioAssay.
# Nrf2 activator = qHTS of Nrf2 Activators | Potency, µM (top dose mostly 46.1 µM), inactives show top-dose activation, usual class: activators | AID 624171, 2012 | 410,000 compounds, 0.31% hits | AREc32 ARE-luciferase reporter (MCF7-derived line), luminescence, 24 h; also: % of control where 0% means no effect; nearly all actives have a fitted effect of over 65% in size
#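 Each well held 1000 AREc32 cells, which were incubated with compound for 24 hr at 37 deg C after overnight attachment, and ARE reporter activity was quantified by firefly luciferase luminescence.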
# ATXN viability = Viability Counterscreen for Primary qHTS for Inhibitors of ATXN expression; S2 cells (HEK-293 line with an ATXN2-luciferase reporter) viability, CellTiter-Fluor protease fluorescence, 24 h; Potency, µM (series often up to 56.7 µM), hits mostly cytotoxic; 400,000 compounds, 0.49% hits; also: nearly all actives have a fitted effect of over 40% in size
# Nrf2 block = Nrf2 qHTS screen for inhibitors. A549 ARE-Fluc reporter, luciferase luminescence, 18-24 h. 360,000 compounds, 2.1% hits. Potency, µM (series often up to 46 µM), for inactives: top-dose activity change, negative = inhibition, most hits filed as inhibitors; also: % is scaled to controls: 0 for no effect and ±100 for the full control effect; nearly all actives have a fitted effect of over 60% in size
#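 Quantitative HTS in A549 cells stably bearing an antioxidant response element-firefly luciferase construct. Inhibition of Nrf2-driven transcription was scored by luminescence after 18-24 h of compound exposure at 37 °C.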
# ATXN2 expr inh = Primary qHTS for Inhibitors of ATXN expression | HEK-293 ATXN2-luciferase reporter, luminescence, 24 h | Potency, µM (top dose mostly 57 µM), inactives show at the top dose activity change, negative = inhibition, hits mostly inhibitors | 360,000 compounds, 0.72% hits; also: % is scaled to controls: 0 for no effect and ±100 for the full control effect; nearly all actives have a fitted effect of over 55% in size
#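 qHTS (up to 57 uM final) was run with 24 h compound exposure of reporter cells at 37 °C. Each well was multiplexed: SteadyGlo luminescence measured ATXN2-luciferase expression after a fluorogenic Gly-Phe-AFC viability readout (25 uM final).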
# A549 viability = Nrf2 qHTS screen for inhibitors: counterscreen for cytotoxicity; A549 ARE-Fluc cells, CellTiter-Fluor viability, 18-24 h; Potency, µM (doses to about 46 µM), without a hit: at the top dose activity change, negative = cytotoxicity, hits mostly inhibitors; 390,000 compounds, 0.16% hits; AID 504648, 2011; also: % is scaled to controls: 0 for no effect and ±100 for the full control effect
#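 A549 ARE-Fluc cells in 5% FBS OPTI-MEM, 5000 cells/well, rested 2 h then exposed to compounds in concentration-response for 18-24 h at 37 °C. Viability by CellTiter-Fluor fluorescence (Ex 405/Em 525) after 30 min; luciferase luminescence (BugLite, 15 min, RT) read afterwards.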
# An asterisk follows results filed as active; i = inactive; ? = inconclusive; / = not tested or not shown; [ ] = another dose, or the depositor's remark. Sampled rows, rich in hits. Any-hit rate of the full collection: about 2.9%. Calls follow the shape of the dose curve; as a rule, active = well fitted curve in the direction sought with a large enough effect; inconclusive = small, poorly fitted or top-dose-only effect, or another doubt; inactive = no such curve, though single readings can be large; an effect the other way counts as inactive or inconclusive. Potency is read from the fitted curve at half-maximal effect.
SMILES,Nrf2 activator,ATXN viability,Nrf2 block,ATXN2 expr inh,A549 viability
N#Cc1nc(NCC(F)F)nc(Nc2cc(F)cc(F)c2)n1,?,?,?,11.2µM*,?
O=C(COC(=O)CNC(=O)c1cccs1)Nc1ccccc1C(F)(F)F,-0.9%,i,-5.3%,-9.9%,-5.6%
O=c1oc2cc(S(=O)(=O)NCCCO)ccc2c2ccc(S(=O)(=O)NCCCO)cc12,-0.5%,i,-12.6%,-9.4%,-0.3%
CCCCNc1c(-c2ccc(OC)c(SC3CCCCC3)c2)nc2ccc(C)cn12,-5.9%,10µM*,18.4µM*,25.1µM*,?
CCCN1C(C(=O)c2ccccc2)=C(OC(=O)COc2ccccc2)c2ccccc2S1(=O)=O,-2.3%,/,23.1µM*,/,?
Cn1nccc1C(=O)Nc1sc2c(c1C#N)CCCC2,11.1%,i,-1.5%,8.6%,-6.5%
C=CCOC(=O)c1sc(NC(=O)c2ccco2)nc1C,5.01µM*,i,?,51.1%,/
CCNC(=O)CC1C(=O)N(c2ccccc2)C(=O)N1Cc1ccc(F)cc1 (stereo not drawn),0.3%,i,9.2%,11.3%,2.9%
CC[n+]1c(/C=C/C=C/N(C(C)=O)c2ccccc2)sc2cc(OC)ccc21,10.4%,31.6µM*,-11.4%,20µM*,14.6µM*
CC1(C)S[C@@H]2[C@H](NC(=O)C(NC(=O)N3CCNC3=O)c3ccccc3)C(=O)N2[C@H]1C(=O)O (stereo partly drawn),-0.2%,i,-9.8%,8.3%,-5.7%
O=C(c1ccccc1)N1CCN(c2ncnc3c2cnn3-c2ccccc2)CC1,4.0%,i,?,8.7%,-4.1%
Cc1c(C(=O)N/N=C/c2ccccc2)sc(=S)n1C,6.0%,i,?,5.0%,3.0%
C=C1C(=O)O[C@H]2C[C@]3(C)C([C@@H](OC(=O)/C(C)=C/C)[C@H]12)[C@](C)(O)CC[C@H]3O (stereo partly drawn),6.7%,?,?,/,-23.5%
CC(=O)N1c2ccc(S(=O)(=O)NCC3CCC(C(=O)Nc4cc(C)ccn4)CC3)cc2CC1C (stereo not drawn),-2.3%,i,23.1µM*,?,?
O=C(O)c1ccc(NS(=O)(=O)c2cc(Cl)sc2Cl)cc1,0.0%,i,23.3%,-15.5%,0.2%
CN(CCOc1ccc(Cl)cc1)CC(O)c1ccccc1 (stereo not drawn),1.5%,i,-12.1%,-14.2%,0.4%
Cc1ccn2cc(CNS(=O)(=O)c3ccc4ccccc4c3)nc2c1,0.2%,i,10.7%,-19.4%,11.4%
Cc1ccc(NS(=O)(=O)c2ccc3c(c2)CC(C)N3C(=O)C2CCC2)cc1Cl (stereo not drawn),1.7%,i,20.6µM*,?,-16.4%
Cc1cc2c(c(=O)n1CC1CCCO1)C(c1ccco1)C(C#N)=C(N)O2 (stereo not drawn),-0.1%,?,-4.3%,2.8%,0.3%
Cc1cccc(N2CCN(c3ncnc4onc(C)c34)CC2C)c1 (stereo not drawn),-0.5%,/,23.1µM*,/,?
Cc1ccc(C)c(NS(=O)(=O)c2cc(C(=O)NCCSC3CCCCC3)ccc2C)c1,0.7%,?,?,?,-29.5%
NC(=S)N/N=C/c1ccc(C(F)(F)F)cc1,-0.9%[9.22 µM],i,?,-27.5%,-2.5%
O=C(NCc1cccc(F)c1)c1cccc(OC2CCN(C(=O)C3CC3)CC2)c1,-1.4%,i,23.1µM*,-16.9%,-2.7%
O=C(O)c1ccc(N=N/C(=N\Nc2ccc(C(=O)O)cc2)c2ccccc2)cc1,-1.1%,12.6µM*,5.1%,1.2%,?
COc1ccc(-c2noc(CCC(=O)Nc3ccccc3Cl)n2)cc1OC,-0.3%,i,?,-2.7%,8.2%
SMILES,Nrf2 activator,ATXN viability,Nrf2 block,ATXN2 expr inh,A549 viability
CCC(C(=O)NCCc1ccc(SC)cc1)n1nc(C)c2c(C)n(-c3ccc(C)cc3)nc2c1=O (stereo not drawn),0.2%,/,-100.3%,/,-12.5%
Cc1ccc(NC(=O)CNc2ccc(Cl)c(Cl)c2)cc1S(=O)(=O)N(C)C,-0.6%[9.22 µM],?,11.6µM*,?,?
COc1ccc(-c2cc(C(F)(F)F)n3nc(C(=O)NCC45CC6CC(CC(C6)C4)C5)cc3n2)cc1OC,0.5%,i,27.9%,1.2%,15.3%
Fc1ccc(N/N=C2/CC(c3ccccc3)Oc3ccccc32)c(F)c1 (stereo not drawn),12.6µM*,i,-0.9%,17.6%,12.0%
Cc1cc(CNC(=O)COc2ccc(F)cc2F)c2ccccc2n1,2.8%,i,16.4µM*,10.2%,-6.4%
CCN1C=CC(=C2C(=O)c3ccccc3C2=O)C=C1,-2.7%,?,1.64µM*,1.12µM*,-1.8%
COc1cccc(-c2ccc(=O)n(CC(=O)Nc3ccc(C(=O)N4CCCC4)cc3)n2)c1,0.5%,i,?,13.9%,-3.8%
COc1cccc(OC)c1C(=O)NC(=O)Nc1c(F)c(F)c(F)c(F)c1F,-1.3%,i,9.6%,/,-4.2%
CCC(C)c1ccc(S(=O)(=O)N2CCN(C(=O)c3ccc(Cl)c(S(=O)(=O)N4CCOCC4)c3)CC2)cc1 (stereo not drawn),0.6%,i,10.3µM*,/,-10.4%
C/C(=N\NC(=O)CSc1nc2ccccc2s1)c1ccco1,7.08µM*,i,7.6%,35.8%,18.9%
c1ccc2c(N3CCCCC3)nc(N3CCCC3)nc2c1,-0.2%,?,-24.2%,?,-14.7%
CCc1cc2c(Sc3nc4ccccc4s3)ncnc2s1,?,?,?,?,0.5%
COc1ccc(CCN2CC(C(=O)NCCc3cnn(C)c3)CCC2=O)cc1 (stereo not drawn),-0.4%,i,-3.3%,10.9%,0.0%
COc1ccc(Cl)cc1NC(=O)c1cc(S(=O)(=O)N2CCCC2)cn1C,0.2%,i,?,-9.8%,-0.7%
O=S(=O)(NCc1cccnc1)c1cccn1-c1ncc(C(F)(F)F)cc1Cl,0.4%,i,16.4µM*,-27.2%,-11.5%
CCCCCCCC(=O)N/N=C/c1ccc([N+](=O)[O-])o1,12.0%,?,?,/,-2.5%
COc1ccc(C)cc1Nc1n[n+](-c2ccccc2)c(-c2ccc(N(C)C)cc2)s1,0.4%,?,?,?,-17.1%
CC(C)c1ccc(NC(=O)c2cc(S(=O)(=O)N3CCCC3)c[nH]2)cc1,4.6%,?,-21.5%,-19.6%,-9.8%
COc1cccc(/C=C2\SC(=O)N(CC(=O)NC3C=CS(=O)(=O)C3)C2=O)c1 (stereo not drawn),15.8µM*,?,9.9%,/,0.4%
Cc1cccc(Oc2ccccc2NC(=O)CSCC(=O)Nc2cc(C)on2)c1,-0.7%,i,?,19.9%,-21.2%
N#Cc1ccc(-c2ccc(OCC(=O)Nc3cccnc3)cc2)cc1,1.8%,i,7.31µM*,-33.9%,-12.8%
COc1ccccc1NS(=O)(=O)c1cc(NC(=O)c2ccc(Cl)nc2)ccc1Cl,0.0%,?,23.1µM*,20µM*,?
CCCn1c(=O)c(C(=O)NCC2CCCO2)c(O)c2ccccc21 (stereo not drawn),-0.4%,i,-8.3%,5.9%,-1.1%
Cc1cc(C)n(-c2ccc(C(=O)Nc3ccc(S(=O)(=O)NCc4ccco4)cc3)cc2)n1,-1.5%,i,25.9µM*,-31.0%,?
CC(=O)/C=C1/C(=O)Nc2ccccc21,0.8%,?,-27.5%,?,-10.2%
